Assay [1] in a line: NCI Yeast Anticancer Drug Screen. Data for the rad50 strain (AID 155).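 Note: 0% = growth of vehicle-only cultures of the same strain.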 The following applies: S. cerevisiae rad50 strain growth inhibition, hits give high values. An outline of the steps: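 A DNA repair-deficient yeast mutant serves as the test organism; compound-induced growth inhibition is calculated against vehicle-treated cells.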
The nature of assay [2]: NCI Yeast Anticancer Drug Screen. Data for the mec2-1 strain (AID 157). Conditions: S. cerevisiae mec2-1 strain, hits give high values. Summed up:
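Cells of the genetically defined mec2-1 yeast strain are incubated with test compound. Inhibition of growth is calculated against vehicle-treated controls.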

A short description of assay [3]: NCI Yeast Anticancer Drug Screen. Data for the sgs1 mgt1 strain (AID 161).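 Note: 0% = growth of cultures given vehicle only.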 Conditions: S. cerevisiae sgs1 mgt1 strain, hits give high values. An outline of the steps:
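Inhibition of yeast growth, normalised to vehicle-treated controls, is reported for a strain bearing genetic alterations in DNA damage repair.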

Assay [4] is described as follows: NCI Yeast Anticancer Drug Screen. Data for the cln2 rad14 strain (AID 165).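 Note: 0% = growth equal to vehicle treated cultures.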 The following applies: S. cerevisiae cln2 rad14 strain, hits give high values. An outline of the steps:
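The screen exposed genetically defined yeast (cln2 rad14) to test compounds and scored growth inhibition relative to vehicle-treated controls.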

The nature of assay [5]: NCI Yeast Anticancer Drug Screen. Data for the bub3 strain (AID 167). Conditions: S. cerevisiae bub3 mutant strain, hits give high values. An outline of the steps: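 Inhibition values come from growth of compound-treated mutant yeast normalised to vehicle-treated controls.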
The nature of assay [6]: NCI Yeast Anticancer Drug Screen. Data for the mlh1 rad18 strain (AID 175). Conditions: S. cerevisiae mlh1 rad18 strain growth inhibition, hits give high values. An outline of the steps: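 Compound-treated yeast growth, normalised to vehicle controls. Strain bears defined DNA repair mutations.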
Where [7] appears, read: at 5.0 µM (retest, dose inferred, filed as 0.5).
[8] abbreviates: at 50.0 µM (retest, dose inferred, filed as 5.0).

This is part of a sample that, as a whole, favours compounds with a hit. Of some 79,000 tested, about 15% had one in any assay. A number with no mark means an inactive call. Activity calls are given as the source filed them. Cut-off read from the data, not from the text of the source: active = growth inhibition above about 70%; inactive = the rest.

As for `COc1ccc(NC2Oc3cc4c(cc3C(c3cccc(OC)c3OC)C2C)OCO4)cc1` (stereo not given), the growth inhibition was -24% in assay [1] (setting [7]); 17% in assay [1] (setting [8]); 48% in assay [1] (at 50.0 µM); -13% in assay [2] (setting [7]); -15% in assay [2] (setting [8]); 49.5% in assay [2] (at 50.0 µM). Besides, the growth inhibition in assay [3] (setting [7]) is -6%; in assay [3] (setting [8]), -1%; in assay [3] (at 50.0 µM), 47.9%; in assay [4] (setting [7]) it was -10%; in assay [4] (setting [8]) it was 12%; in assay [4] (at 50.0 µM), 41.1%. For the same compound, the growth inhibition was -32% in assay [5] (setting [7]); 13% in assay [5] (setting [8]); 65.3% in assay [5] (at 50.0 µM); -19% in assay [6] (setting [7]); 9% in assay [6] (setting [8]); 71.3% (active) in assay [6] (at 50.0 µM).
Take `CCC(N)C(O)C(C)C` (stereo not given): the growth inhibition is -1% in assay [1] (setting [7]); 10% in assay [1] (setting [8]); 71.7% (active) in assay [1] (at 50.0 µM); -1% in assay [2] (setting [7]); 1% in assay [2] (setting [8]); 2.6% in assay [2] (at 50.0 µM). The growth inhibition is -3% in assay [3] (setting [7]); 2% in assay [3] (setting [8]); 14.3% in assay [3] (at 50.0 µM); -2% in assay [4] (setting [7]); -2% in assay [4] (setting [8]); -10.6% in assay [4] (at 50.0 µM). The growth inhibition in assay [5] (setting [7]) is 3%; in assay [5] (setting [8]), 17%; in assay [5] (at 50.0 µM) it was 13.2%; in assay [6] (setting [7]), -1%; in assay [6] (setting [8]), 3%; in assay [6] (at 50.0 µM) it was 10.6%.
For `CC(C)C12CCC3(CCC4C(C)(C(=O)O)CCCC4(C)C3C1)C(CN)C2` (stereo not given), the growth inhibition in assay [1] (setting [7]) is 3%; in assay [1] (setting [8]), 98% (active); in assay [1] (at 50.0 µM), 97.3% (active); in assay [2] (setting [7]) it was 9%; in assay [2] (setting [8]) it was 98% (active); in assay [2] (at 50.0 µM) it was 95.5% (active). The growth inhibition in assay [3] (setting [7]) is 17%; in assay [3] (setting [8]), 95% (active); in assay [3] (at 50.0 µM), 94.9% (active); in assay [4] (setting [7]) it was -20%; in assay [4] (setting [8]), 98% (active); in assay [4] (at 50.0 µM), 97.8% (active). Also, the growth inhibition in assay [5] (setting [7]) was -4%; in assay [5] (setting [8]), 98% (active); in assay [5] (at 50.0 µM), 96% (active); in assay [6] (setting [7]), 6%; in assay [6] (setting [8]) it was 98% (active); in assay [6] (at 50.0 µM), 93.3% (active).
Take `O=Cc1cc([N+](=O)[O-])ccc1O`: the growth inhibition is 95% (active) in assay [1] (setting [7]); 99% (active) in assay [1] (setting [8]); 93.8% (active) in assay [1] (at 50.0 µM); 98% (active) in assay [2] (setting [7]); 99% (active) in assay [2] (setting [8]); 96.7% (active) in assay [2] (at 50.0 µM). Besides, the growth inhibition in assay [3] (setting [7]) was 86% (active); in assay [3] (setting [8]), 99% (active); in assay [3] (at 50.0 µM), 98.5% (active); in assay [4] (setting [7]), 96% (active); in assay [4] (setting [8]), 99% (active); in assay [4] (at 50.0 µM) it was 74.2% (active). The growth inhibition is 97% (active) in assay [5] (setting [7]); 99% (active) in assay [5] (setting [8]); 94.8% (active) in assay [5] (at 50.0 µM); 98% (active) in assay [6] (setting [7]); 99% (active) in assay [6] (setting [8]); 97% (active) in assay [6] (at 50.0 µM).
In the case of `COc1ccc2nc(NC(=O)Nc3c(Cl)cccc3Cl)sc2c1`, the growth inhibition in assay [1] (setting [7]) is 13%; in assay [1] (setting [8]), 99% (active); in assay [1] (at 50.0 µM) it was 98.4% (active); in assay [2] (setting [7]), -3%; in assay [2] (setting [8]) it was 99% (active); in assay [2] (at 50.0 µM), 99.3% (active). Besides, the growth inhibition was 20% in assay [3] (setting [7]); 99% (active) in assay [3] (setting [8]); 99% (active) in assay [3] (at 50.0 µM); 15% in assay [4] (setting [7]); 98% (active) in assay [4] (setting [8]); 97.6% (active) in assay [4] (at 50.0 µM). Also, the growth inhibition is 2% in assay [5] (setting [7]); 99% (active) in assay [5] (setting [8]); 98.7% (active) in assay [5] (at 50.0 µM); 30% in assay [6] (setting [7]); 98% (active) in assay [6] (setting [8]); 98.3% (active) in assay [6] (at 50.0 µM).
With `O=C(CBr)c1cccc(OC(=O)c2ccccc2)c1`, the growth inhibition in assay [1] (setting [7]) was 91% (active); in assay [1] (setting [8]) it was 99% (active); in assay [1] (at 50.0 µM) it was 44.2%; in assay [2] (setting [7]), 91% (active); in assay [2] (setting [8]) it was 98% (active); in assay [2] (at 50.0 µM) it was 26.1%. In addition, the growth inhibition in assay [3] (setting [7]) was 100% (active); in assay [3] (setting [8]), 99% (active); in assay [3] (at 50.0 µM), 68%; in assay [4] (setting [7]) it was 88% (active); in assay [4] (setting [8]), 99% (active); in assay [4] (at 50.0 µM), 29.9%. For the same compound, the growth inhibition in assay [5] (setting [7]) was 99% (active); in assay [5] (setting [8]), 99% (active); in assay [5] (at 50.0 µM) it was 56.2%; in assay [6] (setting [7]), 90% (active); in assay [6] (setting [8]), 99% (active); in assay [6] (at 50.0 µM), 16.1%.
`Cc1nn(C(=O)c2ccccc2O)c2c1C(c1ccc([N+](=O)[O-])cc1)SC(N)=N2` (stereo not given): the growth inhibition was 6% in assay [1] (setting [7]); 81% (active) in assay [1] (setting [8]); 35.5% in assay [1] (at 50.0 µM); -4% in assay [2] (setting [7]); 80% (active) in assay [2] (setting [8]); 47% in assay [2] (at 50.0 µM). For the same compound, the growth inhibition in assay [3] (setting [7]) is -1%; in assay [3] (setting [8]), 89% (active); in assay [3] (at 50.0 µM), 69.5%; in assay [4] (setting [7]) it was -8%; in assay [4] (setting [8]), 36%; in assay [4] (at 50.0 µM), 12.3%. Also, the growth inhibition in assay [5] (setting [7]) is -8%; in assay [5] (setting [8]) it was 71% (active); in assay [5] (at 50.0 µM) it was 91.2% (active); in assay [6] (setting [7]), 10%; in assay [6] (setting [8]), 96% (active); in assay [6] (at 50.0 µM), 53.4%.
Turning to `C=CCOC(=O)CC(OC(C)=O)C(CC)CC(C)C` (stereo not given), the growth inhibition in assay [1] (setting [7]) was 0%; in assay [1] (setting [8]), 26%; in assay [1] (at 50.0 µM) it was 24.4%; in assay [2] (setting [7]) it was -1%; in assay [2] (setting [8]), 12%; in assay [2] (at 50.0 µM), 19.1%. Besides, the growth inhibition in assay [3] (setting [7]) was -6%; in assay [3] (setting [8]) it was 3%; in assay [3] (at 50.0 µM), 18.3%; in assay [4] (setting [7]), 2%; in assay [4] (setting [8]), 20%; in assay [4] (at 50.0 µM), 80.7% (active). Moreover, the growth inhibition is 3% in assay [5] (setting [7]); 15% in assay [5] (setting [8]); 40.3% in assay [5] (at 50.0 µM); 0% in assay [6] (setting [7]); 12% in assay [6] (setting [8]); 27.9% in assay [6] (at 50.0 µM).
In the case of `O=C(O)CC1c2ccccc2-c2ccccc21`, the growth inhibition in assay [1] (setting [7]) is -5%; in assay [1] (setting [8]) it was 36%; in assay [1] (at 50.0 µM) it was 87.7% (active); in assay [2] (setting [7]), -24%; in assay [2] (setting [8]), 24%; in assay [2] (at 50.0 µM) it was 64.5%. Further, the growth inhibition in assay [3] (setting [7]) was -4%; in assay [3] (setting [8]), 31%; in assay [3] (at 50.0 µM), 78.7% (active); in assay [4] (setting [7]) it was -3%; in assay [4] (setting [8]), 54%; in assay [4] (at 50.0 µM), 43.9%. In addition, the growth inhibition in assay [5] (setting [7]) is -6%; in assay [5] (setting [8]) it was 82% (active); in assay [5] (at 50.0 µM) it was 82.8% (active); in assay [6] (setting [7]), -7%; in assay [6] (setting [8]), 67%; in assay [6] (at 50.0 µM), 79.3% (active).
On to `COC(=O)CSc1nc2ccccc2[nH]1`, for which the growth inhibition in assay [1] (setting [7]) is -146%; in assay [1] (setting [8]), -48%; in assay [1] (at 50.0 µM) it was 27%; in assay [2] (setting [7]), -48%; in assay [2] (setting [8]), -47%; in assay [2] (at 50.0 µM) it was -11.8%. In addition, the growth inhibition in assay [3] (setting [7]) was -64%; in assay [3] (setting [8]), -39%; in assay [3] (at 50.0 µM), -6.2%; in assay [4] (setting [7]), -50%; in assay [4] (setting [8]), -59%; in assay [4] (at 50.0 µM), -27.1%. Also, the growth inhibition in assay [5] (setting [7]) was -63%; in assay [5] (setting [8]), -46%; in assay [5] (at 50.0 µM), -19.6%; in assay [6] (setting [7]), -119%; in assay [6] (setting [8]), -119%; in assay [6] (at 50.0 µM), -29.6%.

The values are drawn from PubChem BioAssay (NCI).
